Inconclusive results are not listed. The source made the active and inactive calls. Calls come from the whole dose curve; as a rule, active = well fitted cell-killing curve with a large enough effect; inconclusive = small, poorly fitted or top-dose-only effect, or effect the other way; inactive = flat fitted curve, though single readings scatter.
Columns and labels:
Experiment in all cases: Primary qHTS to identify gynecologic anti-cancer compounds using libraries of approved drugs and bioactive compounds (AID 1345084); note: nearly all actives have a fitted effect of over 55% in size
C33A = settings: Gynecologic cancer cell panel viability, ATPlite luminescence, 48 h; series mostly up to 57.5 µM
Method in brief: (§1)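 ATP-based viability (ATPlite), 1,000 cells/well, 16 h pre-incubation, 48 h compound at 37 C, 5% CO2, 15 min RT before read.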

CAOV3 = settings: Gynecologic cancer cell panel viability, ATPlite luminescence, 48 h; series mostly up to 57.5 µM
Method in brief: as §1

CASKI = settings: Gynecologic cancer cell panel viability, ATPlite luminescence, 48 h; series mostly up to 57.5 µM
Method in brief: as §1

Es-2 = settings: Gynecologic cancer cell panel viability, ATPlite luminescence, 48 h; series mostly up to 57.5 µM
Method in brief: as §1

HeLa = settings: Gynecologic cancer cell panel viability, ATPlite luminescence, 48 h; series mostly up to 57.5 µM
Method in brief: as §1

Hek293T = settings: Gynecologic cancer cell panel viability, ATPlite luminescence, 48 h, control line for the selectivity index; series mostly up to 57.5 µM
Method in brief: as §1

JEG-3 = settings: Gynecologic cancer cell panel viability, ATPlite luminescence, 48 h; series mostly up to 57.5 µM
Method in brief: as §1

OV90 = settings: Gynecologic cancer cell panel viability, ATPlite luminescence, 48 h; series mostly up to 57.5 µM
Method in brief: as §1

PA-1 = settings: Gynecologic cancer cell panel viability, ATPlite luminescence, 48 h; series mostly up to 57.5 µM
Method in brief: as §1

SKOV3 = settings: Gynecologic cancer cell panel viability, ATPlite luminescence, 48 h; series mostly up to 57.5 µM
Method in brief: as §1

Tov-21-G = settings: Gynecologic cancer cell panel viability, ATPlite luminescence, 48 h; series mostly up to 57.5 µM
Method in brief: as §1

Tov112D = settings: Gynecologic cancer cell panel viability, ATPlite luminescence, 48 h; series mostly up to 57.5 µM
Method in brief: as §1

Measured: Potency

CC1(C)COC(=O)[C@@H]1O[C@@H]1O[C@H](CO)[C@@H](O)[C@H](O)[C@H]1O
inactive: C33A | CAOV3 | CASKI | Es-2 | HeLa | Hek293T | JEG-3 | OV90 | PA-1 | SKOV3 | Tov-21-G | Tov112D

C=C(CCO)C(=O)OCC1OCC(OC(=O)C(=C)CCO[C@@H]2O[C@H](CO)[C@@H](O)[C@H](O)[C@H]2O)C(O)C1O (stereo partly drawn)
inactive: C33A | CAOV3 | CASKI | Es-2 | HeLa | Hek293T | JEG-3 | OV90 | PA-1 | SKOV3 | Tov-21-G | Tov112D

CC1(C)C2CC[C@]3(C)C(C(=O)C=C4[C@H]5C[C@@](C)(C(=O)O)CC[C@]5(C)CC[C@]43C)[C@@]2(C)CC[C@@H]1O (stereo partly drawn)
inactive: C33A | CAOV3 | CASKI | Es-2 | HeLa | Hek293T | JEG-3 | OV90 | PA-1 | SKOV3 | Tov-21-G | Tov112D

C/C=C1/C[N+](C)([O-])C2Cc3c([nH]c4ccccc34)C(=O)CC1C2C(=O)OC (stereo not drawn)
inactive: C33A | CAOV3 | CASKI | Es-2 | HeLa | Hek293T | JEG-3 | OV90 | PA-1 | SKOV3 | Tov-21-G | Tov112D

C=C(C(=O)O)[C@H]1C[C@]2(C)C(=O)CC[C@]23O[C@H]1C[C@@H]3C
inactive: C33A | CAOV3 | CASKI | Es-2 | HeLa | Hek293T | JEG-3 | OV90 | PA-1 | SKOV3 | Tov-21-G | Tov112D

COc1cc(C(C)=O)ccc1O[C@@H]1O[C@H](CO)[C@@H](O)[C@H](O)[C@H]1O
inactive: C33A | CAOV3 | CASKI | Es-2 | HeLa | Hek293T | JEG-3 | OV90 | PA-1 | SKOV3 | Tov-21-G | Tov112D

C=C1CC2C3(C)C(O)CC(=O)C(C)(C)C3C(O)C(OC(C)=O)C2(C)C2C(=O)OC(C)(C(=O)OC)C(=O)C12C (stereo not drawn)
inactive: C33A | CAOV3 | CASKI | Es-2 | HeLa | Hek293T | JEG-3 | OV90 | PA-1 | SKOV3 | Tov-21-G | Tov112D

Oc1ccc2c(-c3c(-c4ccccn4)nn4c3CCC4)ccnc2c1
inactive: C33A | CAOV3 | CASKI | Es-2 | HeLa | Hek293T | JEG-3 | OV90 | PA-1 | SKOV3 | Tov-21-G | Tov112D

Cc1occc(=O)c1O[C@@H]1O[C@H](CO[C@@H]2OC[C@](O)(CO)[C@H]2O)[C@@H](O)[C@H](O)[C@H]1O
inactive: C33A | CAOV3 | CASKI | Es-2 | HeLa | Hek293T | JEG-3 | OV90 | PA-1 | SKOV3 | Tov-21-G | Tov112D

COc1cccc(C(=O)NCCNc2nc3cc(C)cc(C)c3cc2C#N)c1
inactive: C33A | CAOV3 | CASKI | Es-2 | HeLa | Hek293T | JEG-3 | OV90 | PA-1 | SKOV3 | Tov-21-G | Tov112D

O=C(C1OC1/C=C/c1ccc2c(c1)OCO2)N1CCCCC1 (stereo not drawn)
inactive: C33A | CAOV3 | CASKI | Es-2 | HeLa | Hek293T | JEG-3 | OV90 | PA-1 | SKOV3 | Tov-21-G | Tov112D

C/C=C(\C)C(=O)O[C@H]1C=CC(=O)O[C@H]1/C=C/[C@H](O)[C@@H](C)O
inactive: C33A | CAOV3 | CASKI | Es-2 | HeLa | Hek293T | JEG-3 | OV90 | PA-1 | SKOV3 | Tov-21-G | Tov112D

COc1ccc(/C=C/C(=O)O[C@@H]2[C@@H](O)[C@@H](O)[C@H](O[C@H]3[C@@H]4C=CO[C@@H](O[C@@H]5O[C@H](CO)[C@@H](O)[C@H](O)[C@H]5O)[C@@H]4[C@@]4(CO)O[C@@H]34)O[C@H]2C)cc1
inactive: C33A | CAOV3 | CASKI | Es-2 | HeLa | Hek293T | JEG-3 | OV90 | PA-1 | SKOV3 | Tov-21-G | Tov112D

CC(=O)O[C@@H]1C=C2[C@H](CC[C@@]3(C)[C@@]2(O)CC[C@H]2Cc4c([nH]c5ccccc45)[C@@]23C)O[C@@H]1C(C)(C)O
inactive: C33A | CAOV3 | CASKI | Es-2 | HeLa | Hek293T | JEG-3 | OV90 | PA-1 | SKOV3 | Tov-21-G | Tov112D

— PubChem BioAssay (NCATS)
